# Measurements: PMC4336329 (PLoS ONE, 2015)
# Screen size: about 310,000 compounds; about 2,200 (0.71%) showed an effect of 50% or more. Effects have a minus sign here. The list comes from a sample in which strong results are over-represented; it also holds similar structures and randomly drawn compounds.
# Molecular target: human ether-à-go-go-related gene (hERG) potassium channel (human, UniProt Q12809)
# Experiment: primary screen, population patch clamp on CHO cells stably expressing hERG; higher = less effect of the substance
# Sequence of human ether-à-go-go-related gene (hERG) potassium channel (Q12809 whole entry, looked up): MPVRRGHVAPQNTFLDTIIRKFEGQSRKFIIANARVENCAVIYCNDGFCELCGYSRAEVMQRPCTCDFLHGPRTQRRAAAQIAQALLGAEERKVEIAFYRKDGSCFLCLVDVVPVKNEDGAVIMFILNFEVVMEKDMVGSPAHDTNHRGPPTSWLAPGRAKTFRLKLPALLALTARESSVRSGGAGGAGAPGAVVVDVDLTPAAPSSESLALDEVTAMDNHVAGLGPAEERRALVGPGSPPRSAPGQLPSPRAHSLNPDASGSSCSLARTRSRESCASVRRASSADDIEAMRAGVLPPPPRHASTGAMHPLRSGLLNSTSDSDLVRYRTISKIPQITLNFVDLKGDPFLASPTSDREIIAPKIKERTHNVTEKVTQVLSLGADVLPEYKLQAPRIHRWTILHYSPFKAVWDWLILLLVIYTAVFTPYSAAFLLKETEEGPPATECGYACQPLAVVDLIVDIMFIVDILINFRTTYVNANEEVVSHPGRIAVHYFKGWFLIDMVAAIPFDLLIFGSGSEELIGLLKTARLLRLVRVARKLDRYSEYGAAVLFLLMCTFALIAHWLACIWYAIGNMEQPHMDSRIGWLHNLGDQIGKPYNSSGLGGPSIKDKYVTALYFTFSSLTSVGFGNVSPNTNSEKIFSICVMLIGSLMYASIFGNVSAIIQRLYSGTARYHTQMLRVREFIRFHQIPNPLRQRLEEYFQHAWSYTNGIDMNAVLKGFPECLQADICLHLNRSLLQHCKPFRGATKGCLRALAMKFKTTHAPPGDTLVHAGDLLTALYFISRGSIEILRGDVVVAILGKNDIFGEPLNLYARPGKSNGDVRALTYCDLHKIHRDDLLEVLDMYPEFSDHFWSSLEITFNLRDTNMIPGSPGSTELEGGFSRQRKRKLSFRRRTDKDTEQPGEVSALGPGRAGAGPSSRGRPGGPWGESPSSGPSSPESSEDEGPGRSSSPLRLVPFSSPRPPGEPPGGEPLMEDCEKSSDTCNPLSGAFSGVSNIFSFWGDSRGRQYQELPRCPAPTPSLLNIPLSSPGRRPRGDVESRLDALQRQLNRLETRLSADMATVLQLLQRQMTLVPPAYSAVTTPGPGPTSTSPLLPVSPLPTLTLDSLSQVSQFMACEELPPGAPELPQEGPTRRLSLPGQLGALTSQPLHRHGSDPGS
row,Structure (SMILES),"hERG current change (%, negative = inhibition) at 1uM [%]"
1,COc1cc2c(cc1OC)C(COc1ccccc1OC)N(C(=O)C(C)(C)C)CC2 (stereo not shown),5.43
2,CCN1CCc2c(sc(NC(=O)c3ccc(C(=O)c4ccccc4)cc3)c2C(N)=O)C1.Cl,-7.72
3,O=C(c1ccc(F)cc1)C1CCN(Cc2cn[nH]c2-c2ccc(F)cc2)CC1,-78.9
4,O=C(CN1CCC(O)(c2ccc(F)cc2)CC1)NCc1ccc(F)cc1,-0.396
5,COC(=O)c1cc(S(=O)(=O)NCC2CCN(Cc3cccc(F)c3)CC2)c[nH]1,2.87
6,Cc1ccc(S(=O)(=O)N(CC(=O)NCc2ccncc2)Cc2ccccc2F)cc1,-53.2
7,CCOc1ccc(CN2CCN(Cc3ccc(C)o3)CC2CCO)cc1 (stereo not shown),-87.8
8,Cc1ccc(N(C(=O)c2ccccn2)C2(C(=O)NC3CCCC3)CCCCC2)cc1,16.9
9,Cc1ccc(C)c(N2CCN(C(=O)c3ccc(Cn4c(=O)[nH]c5ccccc5c4=O)cc3)CC2)c1,11.6
10,COc1ccc(-c2[nH]ncc2CN2CCC(N3CCSCC3)CC2)cc1F,3.77
11,CCOC(=O)c1ccc(NC(=O)CSc2ccc(-c3ccncc3)nn2)cc1,9.76
12,O=C(Nc1cccc(Cl)c1N1CCOCC1)c1ccc(Br)o1,4.08
13,O=C(CN1CCC(C(=O)c2ccc(F)cc2)CC1)Nc1ccccc1,-10.5
14,CC1CN(C(=O)CCC(=O)NCCCN2CCC(Cc3ccccc3)CC2)c2cc(Cl)ccc2O1 (stereo not shown),-62.2
15,N=c1c2c(-c3ccccc3)c(-c3ccccc3)oc2ncn1CCCN1CCOCC1,-84.5
16,O=C(CN1CCN(CCO)CC1)Nc1ccc(Cl)cc1C(=O)c1ccccc1,-80.7
17,Cc1oc(-c2cccc(Cl)c2)nc1CN1CCC(C(=O)NC2CC2)CC1,14.6
18,CCCc1cc(C(=O)Nc2ccc(Cl)cn2)cs1,9.72
19,CCOc1ccc(C2c3c(oc4cc(C)c(C)cc4c3=O)C(=O)N2CCCN(C)C)cc1OC (stereo not shown),4.1
20,c1ccc(CN2CCC(Nc3ncnc4sccc34)CC2)cc1,-31.2
21,COc1ccc(-n2c(SCC(=O)NCc3cccs3)nc3[nH]ncc3c2=O)cc1,-7.44
22,COc1cccc(N2CCN(C(=O)Cn3c(=O)oc4ccccc43)CC2)c1,4.28

row,Structure (SMILES),"hERG current change (%, negative = inhibition) at 1uM [%]"
1,COc1ccc(CN2CCC(C(=O)N3CCN(c4ccccc4F)CC3)CC2)cc1OC,3.9
2,COc1ccc(CCNC(=O)c2cc3c(=O)n4ccccc4nc3n(CC3CCCO3)c2=N)cc1OC (stereo not shown),-90.3
3,CCOC(=O)c1cc2c(=O)n3ccccc3nc2n(CCCOC)c1=NC(=O)c1cccnc1,-18.4
4,CCOC(=O)N1CCN(Cc2nc(N)nc(Nc3ccc(OC)cc3)n2)CC1,-9.74
5,CCc1ccc2[nH]c(=O)c(CN(CCN(CC)CC)C(=O)Nc3ccccc3OC)cc2c1,-50.7
6,CC1(C)Cc2c(c(=S)nc(-c3ccccc3)n2CCN2CCOCC2)CO1,6.74
7,O=C(COc1ccc(Br)cc1F)NC1CCN(Cc2ccccc2)CC1,-64.8
8,CCN(CC)CCN1C(=O)c2ccccc2NC1c1ccc(C)cc1 (stereo not shown),-48.3
9,COc1ccccc1Nc1nc(N)nc(CN(C)C2CCCCC2)n1,-11.7
10,COc1ccccc1C(=O)Nc1ccnn1C1CCN(Cc2ccn[nH]2)CC1,1.62
11,COc1nc(-c2ccccc2)ccc1-c1noc(-c2cccs2)n1,0.091
12,Cc1cc(OCC(=O)NC(Cc2c[nH]c3ccc(O)cc23)C(=O)O)c2c(C)c(C)c(=O)oc2c1 (stereo not shown),14.5
13,COc1cccc(NC(=S)N(CCCN2CCCC(C)C2)Cc2cccs2)c1 (stereo not shown),-30.2
14,CC(=O)NC(=S)Nc1ccccc1N1CCN(C(=O)c2ccccc2)CC1,10.6
15,COc1nccc(-c2ccc(F)cc2)c1C#N,16.9
16,CC(C)(C)C(=O)NC1CCN(S(=O)(=O)c2ccccc2F)CC1,7.45
17,Cc1oc(-c2ccoc2)nc1CN(CC1CCC(=O)N1)C(C)C (stereo not shown),11.6
18,COc1ccc(NC(=O)C(=O)NCCN2CCN(C(=O)c3ccc(C)cc3)CC2)cc1,-28.6
19,Cn1cc(Cl)c(-c2n[nH]c(=S)n2-c2ccccc2)n1,14
20,O=c1c2c(nc3n1CCS3)c1cc(F)ccc1n2Cc1cc(=O)n2cc(Cl)ccc2n1,10.3
21,CC(=O)CCC(=O)NCCc1ccccc1F,5.68
